According to PMC4552634, “A New Set of Chemical Starting Points with Plasmodium falciparum Transmission-Blocking Potential for Antimalarial Drug Discovery” (PLoS ONE, 2015):
Like-named read-outs stand apart in the source and are kept apart here. About 3,200 (25%) of roughly 13,000 compounds showed an effect of 50% or more. The list shows a part of the results.

Tested on: P. falciparum stage V gametocytes
Parameters: BacTiter-Glo ATP luminescence viability of purified stage V gametocytes in 384-well plates, per cent inhibition versus DMSO
Conditions: 48 h, 5 µM, inhibitor

SMILES	% Inhibition [%]	% Inhibition (% Inhibition) [%]
Cc1[nH]c2cc(Cl)ccc2c1C1=CCN(CCCCC2(C)C(=O)Nc3c(F)cccc32)CC1 (stereo not drawn) [TCMDC-140946]	-93.15	–
N#CCOc1c(C2CCN(CCCCNC(=O)c3ccc(-c4ccc(C(F)(F)F)cc4)cc3)CC2)ccc2c1CCCC2 [TCMDC-138769]	92.11	–
COCC(=O)N(Cc1ccccc1-c1ccc(CNCCc2ccccc2)cc1)C1CCN(Cc2ccccc2)CC1 [TCMDC-140534]	105.6	–
CCCCCCOc1ccc2ccccc2c1CNCCCCCCNCc1c(OCCCCCC)ccc2ccccc12 [TCMDC-137963]	142.3	–
O=S(=O)(Nc1ccc(CCN2CCC(N3CCCCC3)CC2)cc1)c1ccc2ccccc2c1 [TCMDC-134079]	52.17	–
CCCCCc1ccc(NC(=O)Nc2ccc(Cn3ncc(N4CCCNCC4)c(Cl)c3=O)cc2)cc1 [TCMDC-133312]	-21.48	–
COC(=O)c1sccc1NC(=S)NC1CCC(CN2CCC(c3c[nH]c4ccccc34)CC2)CC1 (stereo not drawn) [TCMDC-140202]	–	68.17
COc1cccc(CN2CCC(N3CCc4cc(NC(=O)c5cc(C)on5)ccc43)C2)c1OC (stereo not drawn) [TCMDC-135077]	7.17	–
O=C(NCCNc1ccnc(Nc2ccc(F)cc2)n1)c1cc2ccccc2s1 [TCMDC-133637]	-20.49	–
COc1cc2nc(N3CCC(CNC(=O)c4ccc(-c5ccccc5)cc4)CC3)nc(N)c2cc1OC [TCMDC-137787]	-6.004	–
CN(C)Cc1c(O)ccc2[nH]c(-c3ccc(OC(F)(F)F)cc3)nc12 [TCMDC-136529]	-83.05	–
S=C(Nc1ccc2c(c1)OCCO2)NC1CCC(CN2CCC(c3c[nH]c4ccccc34)CC2)CC1 (stereo not drawn) [TCMDC-140187]	–	28.79
CC(=O)c1cccc2c(NC(=O)Nc3ccc4nccc(N5CCN(C)CC5)c4c3)cccc12 [TCMDC-139345]	-42.22	–
CS(=O)(=O)c1ccc(-c2cnc(N)c(-c3ccc(O)cc3)c2)cc1 [TCMDC-133348]	24.96	–
O=C(O)C(F)(F)F.OC1CCCN(Cc2ccc(-c3ccc(-c4nc5ccccc5[nH]4)cc3)cc2)C1 (stereo not drawn) [TCMDC-133829]	-32.2	–
Cc1cccc(CN2CCC(Oc3ccc(NC(=O)c4cccs4)cc3Cl)CC2)n1 [TCMDC-133964]	24.07	–
CC[C@H]1CN2CC[C@@H]1C[C@H]2[C@H](O)c1cc(N2CCOCC2)nc2ccc(OC)cc12 [TCMDC-141416]	-92.7	–
CN1CCC(Oc2ccc(CN3CC[C@H](NC(=O)c4ccc(Cl)c(F)c4)C3)c3ccccc23)C1 (stereo partly drawn) [TCMDC-135274]	60.57	–
CC(C)CNCc1cccc(-c2cccc(CN(CCCN3CCN(C)CC3)C(=O)/C=C/c3ccccc3)c2)c1 [TCMDC-140541]	106.7	–
C=CCc1cc(Cc2cnc(N)nc2N)cc(CCC)c1O [TCMDC-138048]	-56.02	–
Cn1nccc1C(=O)NCCNCc1ccc(-c2cccc(-c3nc4cc(C(F)(F)F)ccc4[nH]3)c2)cc1.O=C(O)C(F)(F)F [TCMDC-133006]	-36.49	–
O=C(/C=C/c1ccc(Cl)cc1)NCCCCCN1CCCC(C(=O)Nc2cccc(Cl)c2)C1 (stereo not drawn) [TCMDC-136121]	90.21	–
O=C(N[C@@H](Cc1ccccc1)C(=O)NC1CCCCC1)c1ccc(O)c(-c2ccc(Cl)c(Cl)c2)c1 [TCMDC-140824]	35.45	–

SMILES	% Inhibition [%]	% Inhibition (% Inhibition) [%]
FC(F)(F)c1ccc(/C=C/c2cncnc2Nc2ccc3nc(Cc4ccccc4)[nH]c3c2)cc1 [TCMDC-138660]	-4.612	–
CN1CCc2cc(I)c(O)cc2C1Cc1ccccc1Cl (stereo not drawn) [TCMDC-137321]	-44.87	–
Clc1ccc(-c2cc(-c3csc(NCCN4CCCCC4)n3)on2)cc1 [TCMDC-140321]	-2.378	–
Cc1ccc(C2=NNC3(S2)C(=O)Nc2ccc(C)cc23)cc1 (stereo not drawn) [TCMDC-123866]	44.96	–
OCCOCCNCc1cccc(C#Cc2cc3ncnc(Nc4ccc(OCc5cccc(F)c5)c(Cl)c4)c3s2)n1 [TCMDC-138843]	-31.63	–
COc1ccc(Cl)cc1NC(=O)Nc1cc(C)nc2ccccc12 [TCMDC-125497]	-49.54	–
COc1ccc2nccc(N3CCC(NCc4ccc5c(n4)NC(=O)CS5)CC3)c2n1 [TCMDC-134652]	3.663	–
CC(C)CCNCc1c(O)ccc2ccccc12 [TCMDC-137596]	6.02	–
CCC(C)NS(=O)(=O)c1ccc2nc(Nc3ccc(C)cc3)n(C3CCCCC3C)c2c1 (stereo not drawn) [TCMDC-136231]	-48.39	–
O=[N+]([O-])c1ccc(-c2nc3cc(C4=NC5CCCCC5N4)ccc3[nH]2)cc1 (stereo not drawn) [TCMDC-137220]	5.239	–
Fc1ccc2[nH]c(-c3ccc(-c4ccc(CNCC5CCCO5)cc4)cc3)nc2c1.O=C(O)C(F)(F)F (stereo not drawn) [TCMDC-133097]	36.17	–
COC(=O)c1sccc1NC(=S)NC1CCC(CN2CCC(c3c[nH]c4ccccc34)CC2)CC1 (stereo not drawn) [TCMDC-140184]	–	87.69
CCCOc1ccc2ccccc2c1CNCCCCCCNCc1c(OCCC)ccc2ccccc12 [TCMDC-137966]	143.6	–
CC=Cc1cc(Cc2cnc(N)nc2N)cc(CCC)c1OC [TCMDC-137634]	-1.983	–
CCCc1cc(OC)c(CC2c3cc(O)c(Cl)cc3C(c3ccccc3)CN2C)cc1OC (stereo not drawn) [TCMDC-137432]	12.27	–
S=C(Nc1ccc2c(c1)OCCO2)NC1CCC(CN2CCC(c3c[nH]c4ccccc34)CC2)CC1 (stereo not drawn) [TCMDC-140205]	–	-9.163
CN(CCO)Cc1cccc(-c2ccc(NC(=O)c3cccc(C#N)c3)cc2)c1 [TCMDC-132671]	-45.65	–
CC(Cc1ccc(C2=CCNCC2)cc1)NCC(O)c1cccc(C(F)(F)F)c1 (stereo not drawn) [TCMDC-131537]	95.16	–
Cc1cc(Nc2ncc3c(n2)N(C2CCC2)CC3)ccc1N1CCN(C)CC1 [TCMDC-134146]	20.06	–
Cc1cccc(Cn2c(C(N)=O)nn(-c3ccc([N+](=O)[O-])cc3C#N)c2=S)c1 [TCMDC-134720]	78.61	–
O=[N+]([O-])c1cccc(-c2nc3cc(C4=NC5CCCCC5N4)ccc3[nH]2)c1 (stereo not drawn) [TCMDC-137221]	5.96	–
CCCc1c(Cl)cc(CNCCCNc2nc3ccncc3[nH]2)cc1Cl [TCMDC-140509]	47.86	–
